# Reference: PMC7862700, “An all-to-all approach to the identification of sequence-specific readers for epigenetic DNA modifications on cytosine”
# What was measured:
# Test in all cases: DAPPL (digital affinity profiling via proximity ligation, sequencing); 10 mM Tris-HCl pH 7.5, 50 mM NaCl, 1 mM DTT, 4% glycerol, room temperature, 30 min; GST-TFs on glutathione beads, 16-mer random dsDNA library, 0.1% formaldehyde crosslink after washing; high values mean tight binding
# FEV = biological target: T1, FEV (Homo sapiens, UniProt Q99581 1-238); conditions: protein: recombinant; tags: N-terminal GST; dsDNA, one strand shown
# T1 sequence: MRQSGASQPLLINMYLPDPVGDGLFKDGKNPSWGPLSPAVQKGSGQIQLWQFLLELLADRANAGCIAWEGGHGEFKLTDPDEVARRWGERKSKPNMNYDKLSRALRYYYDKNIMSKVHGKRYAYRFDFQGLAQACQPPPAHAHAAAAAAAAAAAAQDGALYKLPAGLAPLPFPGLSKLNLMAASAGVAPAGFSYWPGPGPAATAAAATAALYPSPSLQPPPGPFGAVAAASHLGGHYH
# Summary of the method: (§1)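 Yeast served to express human transcription factors as GST fusions, which were then captured on glutathione beads and labelled with DNA barcodes. Pooled with a tag-only sample, they were incubated with 200 nmole of a 16-mer random double-stranded DNA library for 30 min at room temperature in Tris/NaCl/DTT/glycerol buffer, washed, crosslinked with 0.1% formaldehyde, ligated by proximity, amplified by PCR and sequenced. Dividing each hexamer's read frequency for a factor by its frequency for the tag-only sample gives the binding signal.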
# ETV5 = ETV5 (Homo sapiens, UniProt P41161 1-510); conditions: protein: recombinant; tags: N-terminal GST; dsDNA, one strand shown
# ETV5, sequence (P41161 whole entry): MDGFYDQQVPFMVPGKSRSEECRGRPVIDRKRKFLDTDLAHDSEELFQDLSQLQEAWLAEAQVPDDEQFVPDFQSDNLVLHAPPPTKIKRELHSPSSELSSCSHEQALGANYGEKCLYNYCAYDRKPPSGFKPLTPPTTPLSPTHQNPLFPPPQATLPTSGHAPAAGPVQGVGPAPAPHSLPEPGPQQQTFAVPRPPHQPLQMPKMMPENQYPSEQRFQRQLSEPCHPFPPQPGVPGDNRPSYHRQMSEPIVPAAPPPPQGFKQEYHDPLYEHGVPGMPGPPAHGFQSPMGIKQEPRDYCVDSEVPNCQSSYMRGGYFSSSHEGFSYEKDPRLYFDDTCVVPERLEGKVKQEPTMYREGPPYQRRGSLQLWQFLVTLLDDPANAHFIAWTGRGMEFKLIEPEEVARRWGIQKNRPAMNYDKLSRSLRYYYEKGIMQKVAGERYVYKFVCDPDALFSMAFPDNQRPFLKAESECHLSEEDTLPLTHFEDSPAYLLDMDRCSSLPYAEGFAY
# Summary of the method: as §1
# HSF1 = HSF1 (Homo sapiens, UniProt Q00613 1-529); conditions: protein: recombinant; tags: N-terminal GST; chain copies: 3; dsDNA, one strand shown
# HSF1, sequence (Q00613 whole entry): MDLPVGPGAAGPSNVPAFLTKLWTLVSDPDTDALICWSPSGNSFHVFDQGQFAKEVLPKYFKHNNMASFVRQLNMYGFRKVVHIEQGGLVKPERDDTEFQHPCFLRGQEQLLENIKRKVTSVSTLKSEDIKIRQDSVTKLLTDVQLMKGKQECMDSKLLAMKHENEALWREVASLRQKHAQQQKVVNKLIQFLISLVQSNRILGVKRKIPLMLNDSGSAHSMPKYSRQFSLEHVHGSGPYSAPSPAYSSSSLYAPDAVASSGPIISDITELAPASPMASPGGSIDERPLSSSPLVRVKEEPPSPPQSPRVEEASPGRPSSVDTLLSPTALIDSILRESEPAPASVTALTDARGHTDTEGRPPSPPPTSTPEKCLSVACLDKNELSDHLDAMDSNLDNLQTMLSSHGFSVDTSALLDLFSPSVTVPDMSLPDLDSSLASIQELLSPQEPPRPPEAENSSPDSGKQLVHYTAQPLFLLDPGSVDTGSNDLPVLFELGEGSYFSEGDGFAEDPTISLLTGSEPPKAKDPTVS
# Summary of the method: as §1
# SPIC = biological target: T2, SPIC (Homo sapiens, UniProt Q8N5J4 1-248); conditions: protein: recombinant; tags: N-terminal GST; dsDNA, one strand shown
# T2 sequence: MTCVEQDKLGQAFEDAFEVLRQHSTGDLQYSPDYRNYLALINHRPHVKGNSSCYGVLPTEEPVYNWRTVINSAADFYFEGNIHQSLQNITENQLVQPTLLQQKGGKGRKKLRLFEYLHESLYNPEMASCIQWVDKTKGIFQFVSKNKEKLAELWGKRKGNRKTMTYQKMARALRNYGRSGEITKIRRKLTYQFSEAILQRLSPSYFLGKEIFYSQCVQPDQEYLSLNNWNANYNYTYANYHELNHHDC
# Summary of the method: as §1
# ELF4 = ELF4 (Homo sapiens, UniProt Q99607 1-663); conditions: protein: recombinant; tags: N-terminal GST; dsDNA, one strand shown
# ELF4, sequence (Q99607 whole entry): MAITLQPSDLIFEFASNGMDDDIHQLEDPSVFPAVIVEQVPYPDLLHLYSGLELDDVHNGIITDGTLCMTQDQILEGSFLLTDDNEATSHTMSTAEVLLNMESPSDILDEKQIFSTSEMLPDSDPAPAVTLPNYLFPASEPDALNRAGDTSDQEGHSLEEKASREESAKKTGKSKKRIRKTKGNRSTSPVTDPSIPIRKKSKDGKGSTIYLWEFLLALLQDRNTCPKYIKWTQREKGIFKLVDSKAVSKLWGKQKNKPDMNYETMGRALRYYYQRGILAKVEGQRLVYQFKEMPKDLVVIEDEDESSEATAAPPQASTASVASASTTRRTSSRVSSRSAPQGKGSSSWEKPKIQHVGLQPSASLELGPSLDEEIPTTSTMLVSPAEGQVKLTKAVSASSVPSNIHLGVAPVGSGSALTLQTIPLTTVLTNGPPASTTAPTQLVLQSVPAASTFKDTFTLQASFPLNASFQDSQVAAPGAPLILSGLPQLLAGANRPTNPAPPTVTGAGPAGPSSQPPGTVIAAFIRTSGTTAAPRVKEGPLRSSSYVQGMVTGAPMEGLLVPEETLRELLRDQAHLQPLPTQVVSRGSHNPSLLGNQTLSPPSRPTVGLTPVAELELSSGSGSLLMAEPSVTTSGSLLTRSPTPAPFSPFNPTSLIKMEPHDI
# Summary of the method: as §1
# ELK4 = biological target: T3, ELK4 (Homo sapiens, UniProt P28324-2 1-405); conditions: protein: recombinant; tags: N-terminal GST; dsDNA, one strand shown
# T3 sequence: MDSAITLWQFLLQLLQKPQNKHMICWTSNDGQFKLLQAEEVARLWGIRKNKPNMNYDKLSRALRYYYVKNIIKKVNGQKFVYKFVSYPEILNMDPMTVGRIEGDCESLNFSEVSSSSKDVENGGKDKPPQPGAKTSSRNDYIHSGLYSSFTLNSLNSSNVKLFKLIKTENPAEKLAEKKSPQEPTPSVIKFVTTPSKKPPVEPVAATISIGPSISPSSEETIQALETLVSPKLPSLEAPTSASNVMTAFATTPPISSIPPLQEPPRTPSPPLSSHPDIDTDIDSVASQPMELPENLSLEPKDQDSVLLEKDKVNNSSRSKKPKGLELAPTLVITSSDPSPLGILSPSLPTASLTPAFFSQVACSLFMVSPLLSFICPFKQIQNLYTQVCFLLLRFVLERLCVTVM
# Summary of the method: as §1
# ETV2 = biological target: T4, ETV2 (Homo sapiens, UniProt O00321 1-342); conditions: protein: recombinant; tags: N-terminal GST; dsDNA, one strand shown
# T4 sequence: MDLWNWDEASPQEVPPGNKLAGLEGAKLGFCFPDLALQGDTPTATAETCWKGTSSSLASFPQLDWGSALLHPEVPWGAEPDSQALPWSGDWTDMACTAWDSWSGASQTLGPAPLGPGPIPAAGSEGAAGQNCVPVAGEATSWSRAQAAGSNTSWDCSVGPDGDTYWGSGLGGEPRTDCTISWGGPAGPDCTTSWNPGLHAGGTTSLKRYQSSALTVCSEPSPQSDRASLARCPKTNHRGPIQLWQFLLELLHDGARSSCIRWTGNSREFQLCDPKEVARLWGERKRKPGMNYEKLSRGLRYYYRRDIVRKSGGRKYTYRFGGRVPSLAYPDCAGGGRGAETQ
# Summary of the method: as §1
# ELF3 = biological target: T5, ELF3 (Homo sapiens, UniProt P78545 1-371); conditions: protein: recombinant; tags: N-terminal GST; dsDNA, one strand shown
# T5 sequence: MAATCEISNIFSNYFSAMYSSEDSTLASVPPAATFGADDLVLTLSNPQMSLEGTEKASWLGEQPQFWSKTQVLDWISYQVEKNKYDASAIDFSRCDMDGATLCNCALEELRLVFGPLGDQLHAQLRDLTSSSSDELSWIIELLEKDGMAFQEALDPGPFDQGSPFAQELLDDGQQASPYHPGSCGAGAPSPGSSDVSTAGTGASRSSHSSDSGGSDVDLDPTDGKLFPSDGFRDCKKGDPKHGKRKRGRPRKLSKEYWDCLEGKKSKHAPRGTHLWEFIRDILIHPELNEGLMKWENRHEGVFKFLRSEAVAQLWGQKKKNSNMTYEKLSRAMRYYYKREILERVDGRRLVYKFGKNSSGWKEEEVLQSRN
# Summary of the method: as §1
# CRX = CRX (Homo sapiens, UniProt O43186 1-299); conditions: protein: recombinant; tags: N-terminal GST; dsDNA, one strand shown
# CRX, sequence (O43186 whole entry): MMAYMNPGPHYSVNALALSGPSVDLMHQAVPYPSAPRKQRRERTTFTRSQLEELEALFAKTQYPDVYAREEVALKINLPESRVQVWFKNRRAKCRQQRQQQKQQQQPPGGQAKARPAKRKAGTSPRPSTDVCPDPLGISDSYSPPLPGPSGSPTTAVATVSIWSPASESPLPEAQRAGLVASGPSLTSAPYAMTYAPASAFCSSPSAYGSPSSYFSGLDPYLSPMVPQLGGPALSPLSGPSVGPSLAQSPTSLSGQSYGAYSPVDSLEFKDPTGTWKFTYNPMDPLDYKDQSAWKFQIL
# Summary of the method: as §1
# ETV1 = ETV1 (Homo sapiens, UniProt P50549 1-477); conditions: protein: recombinant; tags: N-terminal GST; dsDNA, one strand shown
# ETV1, sequence (P50549 whole entry): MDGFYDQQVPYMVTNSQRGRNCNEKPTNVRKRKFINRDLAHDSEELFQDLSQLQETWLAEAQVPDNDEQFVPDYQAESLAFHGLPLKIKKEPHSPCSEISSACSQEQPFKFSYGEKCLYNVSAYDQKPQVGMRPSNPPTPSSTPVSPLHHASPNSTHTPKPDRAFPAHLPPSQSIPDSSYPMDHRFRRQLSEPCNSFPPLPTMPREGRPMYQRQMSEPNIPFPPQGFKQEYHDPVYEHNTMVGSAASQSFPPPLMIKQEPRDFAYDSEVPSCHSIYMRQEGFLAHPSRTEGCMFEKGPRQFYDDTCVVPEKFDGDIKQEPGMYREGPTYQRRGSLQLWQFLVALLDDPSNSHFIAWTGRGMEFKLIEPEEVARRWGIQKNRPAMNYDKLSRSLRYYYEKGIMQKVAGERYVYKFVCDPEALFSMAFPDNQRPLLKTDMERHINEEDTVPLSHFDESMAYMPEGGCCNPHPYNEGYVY
# Summary of the method: as §1
# ERF = biological target: T6, ERF (Homo sapiens, UniProt P50548 1-548); conditions: protein: recombinant; tags: N-terminal GST; dsDNA, one strand shown
# T6 sequence: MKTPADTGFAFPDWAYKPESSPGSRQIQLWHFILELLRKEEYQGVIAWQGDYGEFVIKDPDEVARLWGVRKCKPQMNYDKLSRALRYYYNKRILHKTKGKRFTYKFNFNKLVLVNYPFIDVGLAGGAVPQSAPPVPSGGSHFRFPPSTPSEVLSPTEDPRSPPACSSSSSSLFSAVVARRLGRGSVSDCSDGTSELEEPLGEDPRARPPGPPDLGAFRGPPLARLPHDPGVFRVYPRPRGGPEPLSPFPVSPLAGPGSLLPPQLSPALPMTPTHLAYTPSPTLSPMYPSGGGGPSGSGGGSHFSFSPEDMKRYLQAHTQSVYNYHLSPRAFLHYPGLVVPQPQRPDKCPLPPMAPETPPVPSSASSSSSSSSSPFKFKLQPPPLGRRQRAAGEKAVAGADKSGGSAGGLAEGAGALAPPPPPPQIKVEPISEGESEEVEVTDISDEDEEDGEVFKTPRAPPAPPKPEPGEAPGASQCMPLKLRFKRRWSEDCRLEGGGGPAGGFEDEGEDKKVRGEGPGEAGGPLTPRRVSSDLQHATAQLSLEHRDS
# Summary of the method: as §1
# ETV3L = biological target: T7, ETV3L (Homo sapiens, UniProt Q6ZN32 1-361); conditions: protein: recombinant; tags: N-terminal GST; dsDNA, one strand shown
# T7 sequence: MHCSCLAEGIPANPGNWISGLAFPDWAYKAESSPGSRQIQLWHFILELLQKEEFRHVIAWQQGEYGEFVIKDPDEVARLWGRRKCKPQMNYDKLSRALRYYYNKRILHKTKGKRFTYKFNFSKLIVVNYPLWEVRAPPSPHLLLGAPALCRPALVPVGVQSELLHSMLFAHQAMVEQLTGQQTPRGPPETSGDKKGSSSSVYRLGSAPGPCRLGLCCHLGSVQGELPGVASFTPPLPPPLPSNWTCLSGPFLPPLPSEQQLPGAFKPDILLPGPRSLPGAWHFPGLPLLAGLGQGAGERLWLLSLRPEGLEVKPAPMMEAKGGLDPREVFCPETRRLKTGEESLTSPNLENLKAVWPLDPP
# Summary of the method: as §1
# ETS2 = biological target: T8, ETS2 (Homo sapiens, UniProt P15036 1-469); conditions: protein: recombinant; tags: N-terminal GST; dsDNA, one strand shown
# T8 sequence: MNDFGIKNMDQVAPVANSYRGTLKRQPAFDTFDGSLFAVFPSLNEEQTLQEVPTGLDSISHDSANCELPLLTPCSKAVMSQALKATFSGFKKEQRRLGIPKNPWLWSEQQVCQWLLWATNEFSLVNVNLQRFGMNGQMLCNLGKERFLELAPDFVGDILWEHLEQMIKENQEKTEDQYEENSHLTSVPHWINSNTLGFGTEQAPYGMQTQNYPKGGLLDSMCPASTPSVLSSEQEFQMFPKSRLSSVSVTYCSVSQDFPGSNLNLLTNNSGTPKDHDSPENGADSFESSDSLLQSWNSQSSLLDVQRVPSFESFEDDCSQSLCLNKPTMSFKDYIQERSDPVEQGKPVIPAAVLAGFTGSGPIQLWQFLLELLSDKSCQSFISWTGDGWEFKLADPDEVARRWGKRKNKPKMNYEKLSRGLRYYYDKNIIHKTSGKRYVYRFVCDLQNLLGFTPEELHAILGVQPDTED
# Summary of the method: as §1
# ETV7 = biological target: T9, ETV7 (Homo sapiens, UniProt Q9Y603 1-341); conditions: protein: recombinant; tags: N-terminal GST; dsDNA, one strand shown
# T9 sequence: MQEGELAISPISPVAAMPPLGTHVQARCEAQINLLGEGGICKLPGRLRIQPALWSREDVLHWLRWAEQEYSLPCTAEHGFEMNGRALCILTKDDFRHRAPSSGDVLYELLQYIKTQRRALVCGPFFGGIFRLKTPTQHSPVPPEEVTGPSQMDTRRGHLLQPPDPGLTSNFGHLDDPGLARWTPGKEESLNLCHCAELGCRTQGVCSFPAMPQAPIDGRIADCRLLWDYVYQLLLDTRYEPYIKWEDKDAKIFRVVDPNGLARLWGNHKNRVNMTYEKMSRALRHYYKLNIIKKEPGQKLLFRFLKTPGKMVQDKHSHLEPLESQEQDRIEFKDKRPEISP
# Summary of the method: as §1
# ELF5 = biological target: T10, ELF5 (Homo sapiens, UniProt Q9UKW6-2 1-255); conditions: protein: recombinant; tags: N-terminal GST; dsDNA, one strand shown
# T10 sequence: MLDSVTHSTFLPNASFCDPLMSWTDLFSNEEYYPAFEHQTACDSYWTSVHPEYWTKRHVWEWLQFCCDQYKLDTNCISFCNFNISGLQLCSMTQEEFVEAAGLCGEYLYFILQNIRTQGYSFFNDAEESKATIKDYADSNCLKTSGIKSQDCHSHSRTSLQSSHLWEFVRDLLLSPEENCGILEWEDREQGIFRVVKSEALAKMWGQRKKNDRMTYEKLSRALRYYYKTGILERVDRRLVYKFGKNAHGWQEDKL
# Summary of the method: as §1
# ETV3 = biological target: T11, ETV3 (Homo sapiens, UniProt P41162-2 1-143); conditions: protein: recombinant; tags: N-terminal GST; dsDNA, one strand shown
# T11 sequence: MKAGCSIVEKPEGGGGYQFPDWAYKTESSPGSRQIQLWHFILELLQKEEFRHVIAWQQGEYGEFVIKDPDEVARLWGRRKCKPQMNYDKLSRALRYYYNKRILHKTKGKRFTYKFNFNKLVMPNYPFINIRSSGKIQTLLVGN
# Summary of the method: as §1
# ETV6 = ETV6 (Homo sapiens, UniProt P41212 1-452); conditions: protein: recombinant; tags: N-terminal GST; dsDNA, one strand shown
# ETV6, sequence (P41212 whole entry): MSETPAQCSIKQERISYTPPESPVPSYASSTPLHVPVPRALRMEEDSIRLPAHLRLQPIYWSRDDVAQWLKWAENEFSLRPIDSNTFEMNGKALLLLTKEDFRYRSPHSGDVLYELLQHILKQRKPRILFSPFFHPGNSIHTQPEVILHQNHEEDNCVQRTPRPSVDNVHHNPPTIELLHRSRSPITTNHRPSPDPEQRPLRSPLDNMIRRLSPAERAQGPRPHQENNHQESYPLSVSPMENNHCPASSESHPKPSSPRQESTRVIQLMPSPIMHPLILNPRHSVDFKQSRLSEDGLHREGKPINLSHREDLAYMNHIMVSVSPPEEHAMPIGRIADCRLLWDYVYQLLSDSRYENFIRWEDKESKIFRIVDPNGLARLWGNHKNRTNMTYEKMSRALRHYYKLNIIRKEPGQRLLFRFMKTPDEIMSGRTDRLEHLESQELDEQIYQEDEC
# Summary of the method: as §1
sequence,measurement,setting,value
TTGAGG,binding signal,FEV,"1.06 fold enrichment (6-mer frequency, TF over GST control)"
same,binding signal,ETV5,"1.09 fold enrichment (6-mer frequency, TF over GST control)"
same,binding signal,HSF1,"1.01 fold enrichment (6-mer frequency, TF over GST control)"
same,binding signal,SPIC,"1.26 fold enrichment (6-mer frequency, TF over GST control)"
same,binding signal,ELF4,"1.13 fold enrichment (6-mer frequency, TF over GST control)"
same,binding signal,ELK4,"1.23 fold enrichment (6-mer frequency, TF over GST control)"
same,binding signal,ETV2,"1.1 fold enrichment (6-mer frequency, TF over GST control)"
same,binding signal,ELF3,"1.05 fold enrichment (6-mer frequency, TF over GST control)"
same,binding signal,CRX,"1.02 fold enrichment (6-mer frequency, TF over GST control)"
same,binding signal,ETV1,"1.06 fold enrichment (6-mer frequency, TF over GST control)"
same,binding signal,ERF,"1.12 fold enrichment (6-mer frequency, TF over GST control)"
same,binding signal,ETV3L,"1.03 fold enrichment (6-mer frequency, TF over GST control)"
same,binding signal,ETS2,"1.04 fold enrichment (6-mer frequency, TF over GST control)"
same,binding signal,ETV7,"1.03 fold enrichment (6-mer frequency, TF over GST control)"
same,binding signal,ELF5,"1.11 fold enrichment (6-mer frequency, TF over GST control)"
same,binding signal,ETV3,"1.12 fold enrichment (6-mer frequency, TF over GST control)"
same,binding signal,ETV6,"1.13 fold enrichment (6-mer frequency, TF over GST control)"
